# The supplement of paper PMC8728848
# About 410 targets per protein were measured; listed, in parts, are those with the strongest signals and a random draw of the rest.
# B1: OGAN (protein)
# chain: MVQKESQATLEERESELSSNPAASAGASLEPPAAPAPGEDNPAGAGGAAVAGAAGGARRFLCGVVEGFYGRPWVMEQRKELFRRLQKWELNTYLYAPKDDYKHRMFWREMYSVEEAEQLMTLISAAREYEIEFIYAISPGLDITFSNPKEVSTLKRKLDQVSQFGCRSFALLFNDIDHNMCAADKEVFSSFAHAQVSITNEIYQYLGEPETFLFCPTEYCGTFCYPNVSQSPYLRTVGEKLLPGIEVLWTGPKVVSKEIPVESIEEVSKIIKRAPVIWDNIHANDYDQKRLFLGPYKGRSTELIPRLKGVLTNPNCEFEANYVAIHTLATWYKSNMNGVRKDVVMTDSEDSTVSIQIKLENEGSDEDIETDVLYSPQMALKLALTEWLQEFGVPHQY
# Legend:
# Assay in all cases: glycan array binding signal (z-score within array); higher = stronger binding
# Conditions in all cases: glycan notation: IUPAC condensed, linker removed
# [1] = molecular target: Gal3S6S(b1-4)GlcNAc
# Procedure, shortened: (§1)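 Arrays were curated from the Consortium for Functional Glycomics database, 3228 in total, and kept only where the protein sequence was available. Binding is expressed as a within-array Z-score. This score was averaged across arrays of the same protein sequence at different concentrations or buffers and across linkers, and negative values can be read as non-binding.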
# [2] = molecular target: Glc(a1-4)Glc(a1-4)Glc(a1-4)Glc
# Procedure, shortened: as §1
# [3] = molecular target: GlcA3S(b1-3)Gal(b1-4)GlcNAc(b1-2)Man
# Procedure, shortened: as §1
# [4] = molecular target: GlcNAc(a1-3)Gal(b1-4)GlcNAc
# Procedure, shortened: as §1
# [5] = molecular target: GlcNAc(a1-4)Gal(b1-4)GlcNAc(b1-3)Gal(b1-4)GlcNAc(b1-3)Gal(b1-4)GlcNAc
# Procedure, shortened: as §1
# [6] = molecular target: GlcNAc(a1-4)Gal(b1-4)GlcNAc(b1-3)Gal(b1-4)[Fuc(a1-3)]GlcNAc(b1-3)Gal(b1-4)[Fuc(a1-3)]GlcNAc
# Procedure, shortened: as §1
# [7] = molecular target: GlcNAc(b1-2)Man(a1-3)[GlcNAc(b1-4)][GlcNAc(b1-2)Man(a1-6)]Man(b1-4)GlcNAc(b1-4)[Fuc(a1-6)]GlcNAc
# Procedure, shortened: as §1
# [8] = molecular target: GlcNAc(b1-3)Gal(b1-3)GalNAc
# Procedure, shortened: as §1
# [9] = molecular target: GlcNAc(b1-3)Gal(b1-4)GlcNAc
# Procedure, shortened: as §1
# [10] = molecular target: GlcNAc(b1-3)Gal(b1-4)GlcNAc(b1-2)Man(a1-3)[GlcNAc(b1-3)Gal(b1-4)GlcNAc(b1-2)Man(a1-6)]Man(b1-4)GlcNAc(b1-4)GlcNAc
# Procedure, shortened: as §1
# [11] = molecular target: GlcNAc(b1-3)Gal(b1-4)GlcNAc(b1-3)Gal(b1-4)GlcNAc
# Procedure, shortened: as §1
# [12] = molecular target: GlcNAc(b1-3)Gal(b1-4)GlcNAc(b1-3)Gal(b1-4)GlcNAc(b1-3)Gal(b1-4)GlcNAc(b1-3)Gal(b1-4)GlcNAc(b1-2)[GlcNAc(b1-3)Gal(b1-4)GlcNAc(b1-3)Gal(b1-4)GlcNAc(b1-3)Gal(b1-4)GlcNAc(b1-3)Gal(b1-4)GlcNAc(b1-6)]Man(a1-6)[GlcNAc(b1-3)Gal(b1-4)GlcNAc(b1-3)Gal(b1-4)GlcNAc(b1-3)Gal(b1-4)GlcNAc(b1-3)Gal(b1-4)GlcNAc(b1-2)Man(a1-3)]Man(b1-4)GlcNAc(b1-4)[Fuc(a1-6)]GlcNAc
# Procedure, shortened: as §1
# [13] = molecular target: GlcNAc(b1-3)Gal(b1-4)GlcNAc(b1-6)[GlcNAc(b1-3)Gal(b1-3)]GalNAc
# Procedure, shortened: as §1
# [14] = molecular target: GlcNAc(b1-3)[GlcNAc(b1-4)][GlcNAc(b1-6)]GlcNAc
# Procedure, shortened: as §1
# [15] = molecular target: Kdn(a2-3)Gal(b1-4)Glc
# Procedure, shortened: as §1
# [16] = molecular target: Man(a1-2)Man(a1-3)Man
# Procedure, shortened: as §1
# [17] = molecular target: Man(a1-2)Man(a1-3)[Man(a1-2)Man(a1-6)]Man(a1-6)[Man(a1-2)Man(a1-2)Man(a1-3)]Man(b1-4)GlcNAc(b1-4)GlcNAc
# Procedure, shortened: as §1
# [18] = molecular target: MurNAc(b1-4)GlcNAc
# Procedure, shortened: as §1
# [19] = molecular target: Neu5Ac(a2-3)Gal(b1-3)GalNAc(b1-3)Gal(a1-4)Gal(b1-4)Glc
# Procedure, shortened: as §1
# [20] = molecular target: Neu5Ac(a2-3)Gal(b1-3)GalNAc(b1-4)[Neu5Ac(a2-8)Neu5Ac(a2-3)]Gal(b1-4)Glc
# Procedure, shortened: as §1
# [21] = molecular target: Neu5Ac(a2-3)Gal(b1-4)GlcNAc(b1-2)Man(a1-3)[Neu5Ac(a2-6)Gal(b1-4)GlcNAc(b1-2)Man(a1-6)]Man(b1-4)GlcNAc(b1-4)GlcNAc
# Procedure, shortened: as §1
# [22] = molecular target: Neu5Ac(a2-3)Gal(b1-4)GlcNAc(b1-3)GalNAc
# Procedure, shortened: as §1
# [23] = molecular target: Neu5Ac(a2-3)Gal(b1-4)[Fuc(a1-3)]GlcNAc(b1-3)Gal
# Procedure, shortened: as §1
# [24] = molecular target: Neu5Ac(a2-6)Gal(b1-4)GlcNAc(b1-2)Man(a1-3)[Gal(b1-4)GlcNAc(b1-2)Man(a1-6)]Man(b1-4)GlcNAc(b1-4)GlcNAc
# Procedure, shortened: as §1
# [25] = molecular target: Neu5Ac(a2-6)Gal(b1-4)GlcNAc(b1-2)Man(a1-3)[GlcNAc(b1-4)][Neu5Ac(a2-6)Gal(b1-4)GlcNAc(b1-2)Man(a1-6)]Man(b1-4)GlcNAc(b1-4)GlcNAc
# Procedure, shortened: as §1
# [26] = molecular target: Neu5Ac(a2-6)Gal(b1-4)GlcNAc(b1-3)Gal(b1-4)GlcNAc(b1-3)Gal(b1-4)GlcNAc(b1-2)Man(a1-3)[Neu5Ac(a2-6)Gal(b1-4)GlcNAc(b1-3)Gal(b1-4)GlcNAc(b1-3)Gal(b1-4)GlcNAc(b1-2)Man(a1-6)]GalNAc
# Procedure, shortened: as §1
# [27] = molecular target: Neu5Ac(a2-6)Gal(b1-4)GlcNAc6S
# Procedure, shortened: as §1
# [28] = molecular target: Neu5Ac(a2-8)Neu5Ac(a2-3)[Gal(b1-3)GalNAc(b1-4)]Gal(b1-4)Glc
# Procedure, shortened: as §1
# [29] = molecular target: Neu5Gc(a2-6)Gal(b1-4)GlcNAc
# Procedure, shortened: as §1
# [30] = molecular target: Neu5Gc(b2-6)Gal(b1-4)GlcNAc
# Procedure, shortened: as §1
binder,measurement,setting,value
B1,glycan array binding signal (z-score),[1],-0.035
same,glycan array binding signal (z-score),[2],0.06
same,glycan array binding signal (z-score),[3],-0.022
same,glycan array binding signal (z-score),[4],-0.068
same,glycan array binding signal (z-score),[5],-0.058
same,glycan array binding signal (z-score),[6],-0.057
same,glycan array binding signal (z-score),[7],-0.074
same,glycan array binding signal (z-score),[8],-0.035
same,glycan array binding signal (z-score),[9],-0.063
same,glycan array binding signal (z-score),[10],-0.058
same,glycan array binding signal (z-score),[11],-0.055
same,glycan array binding signal (z-score),[12],0.044
same,glycan array binding signal (z-score),[13],-0.052
same,glycan array binding signal (z-score),[14],-0.047
same,glycan array binding signal (z-score),[15],-0.059
same,glycan array binding signal (z-score),[16],-0.01
same,glycan array binding signal (z-score),[17],-0.036
same,glycan array binding signal (z-score),[18],-0.024
same,glycan array binding signal (z-score),[19],-0.065
same,glycan array binding signal (z-score),[20],-0.051
same,glycan array binding signal (z-score),[21],-0.048
same,glycan array binding signal (z-score),[22],-0.082
same,glycan array binding signal (z-score),[23],-0.094
same,glycan array binding signal (z-score),[24],-0.055
same,glycan array binding signal (z-score),[25],-0.034
same,glycan array binding signal (z-score),[26],0.039
same,glycan array binding signal (z-score),[27],-0.052
same,glycan array binding signal (z-score),[28],-0.052
same,glycan array binding signal (z-score),[29],-0.071
same,glycan array binding signal (z-score),[30],-0.021
